# Experimental data from PubChem BioAssay (NCI).
# Compounds without any hit were thinned out: in the full panel of roughly 79,000, 15% have a hit. Values without a mark were called inactive. Active and inactive are the calls of the source. No stated cut-off is given here; in the data, active means growth inhibition above about 70%; inactive means the rest.
# Columns and labels:
# [1] = NCI Yeast Anticancer Drug Screen. Data for the rad50 strain (AID 155);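 further: 0% = growth of vehicle-only cultures of the same strain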; conditions: S. cerevisiae rad50 strain growth inhibition, active compounds read high
# Summary of the method: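 Vehicle-treated cultures provide the reference for the growth inhibition reported for compound-exposed, repair-deficient yeast.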
# [2] = NCI Yeast Anticancer Drug Screen. Data for the mec2-1 strain (AID 157); conditions: S. cerevisiae mec2-1 strain, active compounds read high
# Summary of the method: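 Strain: mec2-1 (DNA repair/cell cycle alteration). Compound exposure, then growth measured; inhibition expressed relative to vehicle.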
# [3] = NCI Yeast Anticancer Drug Screen. Data for the sgs1 mgt1 strain (AID 161);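 further: 0% = growth of cultures given vehicle only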; conditions: S. cerevisiae sgs1 mgt1 strain, active compounds read high
# Summary of the method: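 Read-out: growth inhibition vs vehicle controls. Cells: mutant yeast strain deficient in DNA damage repair.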
# [4] = NCI Yeast Anticancer Drug Screen. Data for the cln2 rad14 strain (AID 165);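 further: 0% = growth equal to vehicle treated cultures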; conditions: S. cerevisiae cln2 rad14 strain, active compounds read high
# Summary of the method: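 Compounds are applied to the cln2 rad14 yeast strain, and growth is then compared with that of vehicle-treated cultures to give inhibition.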
# [5] = NCI Yeast Anticancer Drug Screen. Data for the bub3 strain (AID 167); conditions: S. cerevisiae bub3 mutant strain, active compounds read high
# Summary of the method: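 Mutant yeast screening strain plus compound; vehicle-treated cultures serve as the 0% inhibition reference.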
# [6] = NCI Yeast Anticancer Drug Screen. Data for the mlh1 rad18 strain (AID 175); conditions: S. cerevisiae mlh1 rad18 strain growth inhibition, active compounds read high
# Summary of the method: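 Read-out is yeast growth inhibition, calculated against vehicle-only controls. The compound was applied to a strain engineered with DNA damage repair alterations.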
# [7] = at 5.0 µM (retest, dose inferred, filed as 0.5)
# [8] = at 50.0 µM (retest, dose inferred, filed as 5.0)
Compound,"growth inhibition [1, 7]","growth inhibition [1, 8]",growth inhibition ([1]; at 50.0 µM),"growth inhibition [2, 7]","growth inhibition [2, 8]",growth inhibition ([2]; at 50.0 µM),"growth inhibition [3, 7]","growth inhibition [3, 8]",growth inhibition ([3]; at 50.0 µM),"growth inhibition [4, 7]","growth inhibition [4, 8]",growth inhibition ([4]; at 50.0 µM),"growth inhibition [5, 7]","growth inhibition [5, 8]",growth inhibition ([5]; at 50.0 µM),"growth inhibition [6, 7]","growth inhibition [6, 8]",growth inhibition ([6]; at 50.0 µM)
Nc1ccc(S(=O)(=O)Nc2cc(Cl)cc(Cl)c2)cc1,-4%,92% (active),99.5% (active),-4%,100% (active),97.2% (active),-4%,99% (active),99.3% (active),-15%,99% (active),97.3% (active),3%,99% (active),99.2% (active),1%,99% (active),98.2% (active)
OC(c1cc(-c2ccccc2)nc2c(Cl)cc(Cl)cc12)C1CCCCN1 (configuration not stated),14%,97% (active),99.5% (active),18%,92% (active),99.6% (active),18%,98% (active),99.1% (active),3%,98% (active),98.3% (active),2%,99% (active),97.5% (active),11%,96% (active),98.8% (active)
CCN(CC)CCOc1ccc(C(O)(Cc2ccc(Cl)cc2)c2ccccc2)cc1 (configuration not stated),39%,90% (active),90.9% (active),35%,87% (active),83.8% (active),58%,95% (active),97.5% (active),56%,93% (active),98.3% (active),57%,89% (active),81.2% (active),51%,89% (active),97.2% (active)
C1CCC(CCNCCC2CCCCC2)CC1,-1%,99% (active),99% (active),-15%,99% (active),97.5% (active),25%,99% (active),99% (active),-15%,99% (active),98.7% (active),-8%,99% (active),98.5% (active),8%,99% (active),98.7% (active)
O=C(/C=N/O)c1c(-c2ccccc2)[nH]c(-c2ccccc2)c1-c1ccccc1,4%,75% (active),94.2% (active),5%,77% (active),77.8% (active),7%,90% (active),96.3% (active),1%,33%,91% (active),11%,13%,85.7% (active),31%,93% (active),96% (active)
Cc1c(N=Nc2c(S(=O)(=O)O)cc3cc(S(=O)(=O)O)c(N=Nc4c(C)n(C)n(-c5ccccc5)c4=O)c(O)c3c2O)c(=O)n(-c2ccccc2)n1C,-20%,-13%,3.25%,-18%,-31%,32.8%,-7%,26%,4.15%,7%,8%,36.4%,-19%,-11%,-29.4%,5%,-7%,-6.6%
CCOC(=O)N1CCN(C=S)CC1,-8%,6%,31.1%,0%,-7%,-23.3%,-5%,-17%,57.7%,17%,31%,15.8%,8%,31%,24%,-5%,-1%,38.2%
O=c1c(O)cc2c(O)oc3c(=O)c(O)c(O)c4c(O)oc1c2c43,58%,96% (active),88.4% (active),23%,93% (active),57.2%,41%,90% (active),67.2%,12%,90% (active),50.3%,25%,90% (active),85% (active),41%,96% (active),66.2%
O=C1OC(=O)c2ccc(S)c3cccc1c23,-35%,95% (active),81.8% (active),-25%,85% (active),61.2%,-53%,86% (active),38.6%,-42%,68%,36.7%,-32%,90% (active),88.8% (active),-80%,95% (active),76% (active)
NC(=S)n1nc(-c2ccccc2)c(N=Nc2ccccc2Cl)c1-c1ccccc1,3%,84% (active),94.8% (active),0%,58%,55.5%,1%,83% (active),72.9% (active),21%,92% (active),73.9% (active),16%,92% (active),93.7% (active),2%,71% (active),90.6% (active)
CN(C)c1ccc(C2CC(C)(N3CCCC3)Oc3cc4c(cc32)OCO4)cc1 (configuration not stated),23%,42%,17.1%,2%,24%,5%,-10%,43%,13.3%,9%,50%,23.9%,11%,84% (active),26.9%,12%,32%,33.5%
C=C1CCCCC1C(C(=O)O)(c1ccccc1)c1ccccc1 (configuration not stated),77% (active),98% (active),98.7% (active),71% (active),99% (active),99.3% (active),79% (active),99% (active),99.3% (active),72% (active),99% (active),99.3% (active),51%,99% (active),98.2% (active),92% (active),99% (active),99.5% (active)
CS(=O)(=O)OCCN(CCOS(C)(=O)=O)c1ccc(C=Nc2cc(Br)c(O)c(Br)c2)c(Cl)c1,3%,70% (active),67.7%,29%,39%,36.8%,3%,80% (active),82.5% (active),5%,45%,10.2%,-3%,96% (active),40.3%,8%,91% (active),85.8% (active)
CCCCNc1cccc2ncccc12,11%,53%,17.1%,9%,34%,9.85%,14%,58%,21.8%,9%,28%,-3.9%,4%,31%,-4.2%,21%,57%,50%
CCOC(=O)c1ccc(O)c(C=O)c1,-103%,90% (active),99.2% (active),-29%,98% (active),99.6% (active),-35%,98% (active),99.3% (active),-28%,98% (active),99% (active),-49%,98% (active),98.6% (active),-83%,98% (active),99.5% (active)
C[n+]1c2ccccc2cc2[nH]c3ccccc3c21,84% (active),93% (active),74% (active),86% (active),96% (active),78.6% (active),89% (active),98% (active),79.7% (active),63%,75% (active),64.8%,84% (active),84% (active),72.7% (active),90% (active),97% (active),77.3% (active)
COC1OC2=CCC3C(=O)NC(=O)C3C2[C@H](OCc2ccccc2)C1OCc1ccccc1 (some centres not stated),11%,99% (active),98.4% (active),-13%,99% (active),99.7% (active),11%,99% (active),98.8% (active),0%,99% (active),93.5% (active),2%,97% (active),98.8% (active),4%,98% (active),98.9% (active)
CC(C)(COC(=O)Nc1cccc(Cl)c1)[N+](=O)[O-],2%,15%,88.3% (active),-3%,6%,5.6%,-1%,3%,53.3%,-41%,-3%,-33.5%,-1%,3%,65.7%,-1%,6%,82.6% (active)
O=C(CC(C(=O)O)c1c[nH]c2ccccc12)c1ccccc1 (configuration not stated),-2%,-2%,45.4%,-3%,7%,-18.6%,-5%,0%,56.8%,-5%,-63%,-16.6%,-1%,7%,93.8% (active),-4%,1%,-0.1%
